Assay outcomes: PubChem, National Center for Advancing Translational Sciences (NCATS)
The list is not random: actives were taken first. Their share in the collection is about 21%.
Cycloheximide cs = Cycloheximide Counterscreen for Small Molecule Inhibitors of Shiga Toxin; max response, %; cell reporter, cycloheximide protein synthesis inhibition counterscreen; 300,000 tested, 12% active; AID 2314, 2010; in the data active = max response mostly above about 13%, no sharp cut-off; inactive = mostly below about 14%; note: read at 38.3 µM for the half of the compounds with a filed dose; 0% is about no effect
HCV inh = qHTS Assay for Inhibitors of Hepatitis C Virus (HCV) | Potency, µM (titrated, usually from 41.8 µM), for inactives: at the top dose activity change, negative = inhibition, most hits filed as inhibitors | Huh7.5.1 HCVcc-Cre infection, luciferase reporter, 44 h | 340,000 tested, 3.4% active; note: potency is the fitted concentration of half-maximal effect; % is set by controls: 0 for no effect and ±100 for the full control effect
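Infectious HCVcc-Cre (~0.5 moi) was added to cells just after compound, with cells seeded 4 h earlier at 1,000 per well. Luciferase activity after 44 h culture reported infection; substrate was incubated 15 min at room temperature before reading.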
Pf growth 48h = Primary qHTS for delayed death inhibitors of the malarial parasite plastid, 48 hour incubation | P. falciparum luciferase growth in erythrocytes, 48 h | Potency, µM (titrated, usually from 28.7 µM), without a hit: at the highest dose activity change, negative = inhibition, usual class: inhibitors | 310,000 tested, 5.9% active; note: potency is the fitted concentration of half-maximal effect; % is set by controls: 0 for no effect and ±100 for the full control effect
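Read-out is firefly luciferase luminescence from an integrated reporter in P. falciparum, so falling signal marks reduced parasite growth. Infected erythrocytes were at 2% hematocrit and 0.1% parasitemia (final) in Albumax-supplemented RPMI 1640.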
Pf growth 96h = Primary qHTS for delayed death inhibitors of the malarial parasite plastid, 96 hour incubation; P. falciparum luciferase reporter growth, 96 h; Potency, µM (doses to about 28.7 µM), without a hit: top-dose activity change, negative = inhibition, actives largely listed as inhibitors; 320,000 tested, 6.9% active; AID 504834, 2011; note: potency is the fitted concentration of half-maximal effect; % is set by controls: 0 for no effect and ±100 for the full control effect
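Compounds incubated with erythrocytes infected by luciferase-expressing P. falciparum (2% hematocrit, 0.05% parasitemia final) for 96 hours, 37 C in 5% CO2. Growth inhibition scored as decreased luciferase luminescence.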
AMA1-RON2 inh = qHTS for Inhibitors of AMA1-RON; Towards Development of Antimalarial Drug Lead: Primary Screen; Plasmodium falciparum AMA1 (3D7) - RON2 peptide interaction; AlphaScreen AMA1-biotinylated RON2 peptide binding; Potency, µM (highest dose often 58.2 µM), for the others: top-dose activity change, negative = inhibition, actives largely listed as inhibitors; 360,000 tested, 0.2% active;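 note: potency is the fitted concentration of half-maximal effect; 0% = vehicle wells and -100% = peptide control; nearly all actives have a fitted effect of over 45% in size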
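AMA1 (3D7) with his tag at 25 nM final met compounds first, then biotinylated RON2 peptide at 25 nM; detection used donor plus acceptor beads, 10 µg/mL apiece, read by AlphaScreen after 30 min at room temperature.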
Shiga toxin inh = A qHTS for Small Molecule Inhibitors of Shiga Toxin. Vero cells, Shiga toxin protein synthesis inhibition reporter. inhibition, % at 38.7 µM. 290,000 tested, 9.2% active; in the data active = inhibition mostly above about 28%, no sharp cut-off; inactive = mostly below about 43%; note: 0% is about no effect
Starred values were filed as active, the others as inactive; [ ] = dose if it differs, or a comment. Unless noted, calls come from the whole dose curve; as a rule, active = well fitted curve in the direction sought with a large enough effect; inconclusive = small, poorly fitted or top-dose-only effect, or another doubt; inactive = no such curve, though single readings can be large; an effect the other way counts as inactive or inconclusive.

For CO[C@@]12[C@H](COC(N)=O)C3=C(C(=O)C(C)=C(N)C3=O)N1C[C@@H]1N[C@@H]12 the results were HCV inh 6%, Pf growth 48h 13µM*, Pf growth 96h 5.2µM* and AMA1-RON2 inh -5%.
CCCN(CCC)S(=O)(=O)c1cc2c3c(c1)CCN3C(=O)CC2 was read as Cycloheximide cs -2, HCV inh 10%, Pf growth 48h -10%, Pf growth 96h -4%, AMA1-RON2 inh 7% and Shiga toxin inh -9.
`O=C1c2ccccc2C(=O)N1SC1CCCCC1` gave Cycloheximide cs 15, HCV inh 11%, Pf growth 48h 55%, Pf growth 96h 102%, AMA1-RON2 inh 9% and Shiga toxin inh 25.
Screening CCCc1c(C(=O)N/N=C/c2sccc2C)nnn1-c1nonc1N returned Cycloheximide cs 8, HCV inh -23%, Pf growth 48h 41%, Pf growth 96h 8%, AMA1-RON2 inh 19% and Shiga toxin inh -9.
For CCOc1ccc(NC(=O)CN(C)C2=NS(=O)(=O)c3ccccc32)cc1 the results were AMA1-RON2 inh 4%.
`Cc1ccnc(NC(=O)c2cc(-n3cnnc3)ccc2Cl)c1` gave Cycloheximide cs 1, HCV inh 20%, Pf growth 48h 9%, Pf growth 96h 28%, AMA1-RON2 inh -2% and Shiga toxin inh 3.
For CC(C)c1ccc(CN(C(=O)C2COc3ccccc3O2)C2CCS(=O)(=O)C2)cc1 (stereo not drawn) the results were Cycloheximide cs 9, HCV inh 20%, Pf growth 48h inconclusive, Pf growth 96h inconclusive, AMA1-RON2 inh 5% and Shiga toxin inh 16.
Oc1c(Br)cc(Br)cc1C=Nc1ccc2c(c1)OCCO2 was read as Cycloheximide cs 32*, HCV inh 11%, Pf growth 48h 66%, Pf growth 96h 24%, AMA1-RON2 inh 69% and Shiga toxin inh 50*.
For Cc1cccc(-n2c(O)c(C=NCCCN3CCOCC3)c3ccccc3c2=O)c1 the results were Cycloheximide cs 7, HCV inh 9%, Pf growth 48h 7.4µM*, Pf growth 96h inconclusive, AMA1-RON2 inh -4% and Shiga toxin inh 15.
`C=CCN(CC=C)C(=S)NC(=O)c1ccc(OC)c(Br)c1` gave Cycloheximide cs -2, HCV inh -30%, Pf growth 48h 10µM*, Pf growth 96h 15µM*, AMA1-RON2 inh 0% and Shiga toxin inh -15.
For Cc1ccc2oc(=O)c3cnn(CC(=O)N4CCc5ccccc5C4)c3c2c1 the results were Cycloheximide cs -8, HCV inh 24%, Pf growth 96h 2.6µM*, AMA1-RON2 inh 11% and Shiga toxin inh -16.
Cc1ccc(S(=O)(=O)c2c(C)nn(C(C)(C)C)c2OC(=O)CC(C)C)cc1 was read as Cycloheximide cs 4, HCV inh -28%, Pf growth 48h inconclusive, Pf growth 96h -187%, AMA1-RON2 inh -6% and Shiga toxin inh -29.
O=C(CCc1nc2ccccc2[nH]1)Nc1ccc2c(c1)OCO2 was read as Cycloheximide cs 19*, HCV inh -4%, Pf growth 48h -23%, Pf growth 96h 8%, AMA1-RON2 inh -20% and Shiga toxin inh 107*.
For Cc1cc(C)cc(NC(=O)Nc2c(Br)cnn2C)c1 the results were Cycloheximide cs 15, HCV inh 1%, Pf growth 48h 1%, Pf growth 96h 38%, AMA1-RON2 inh 5% and Shiga toxin inh -1.
`CCN(C(=O)Cn1c(=O)oc2cc(S(=O)(=O)N3CCCC3)ccc21)c1ccc(OC)cc1` gave Cycloheximide cs -1, HCV inh -8%, Pf growth 48h inconclusive, Pf growth 96h 0%, AMA1-RON2 inh 4% and Shiga toxin inh -6.
CC(=O)n1cc([C@H]2C=C(C(=O)N3CCN(Cc4ccccc4)CC3)O[C@@H](OCCCCO)C2)c2ccccc21 was read as Cycloheximide cs 0, HCV inh 10%, Pf growth 48h inconclusive, Pf growth 96h 5.2µM*, AMA1-RON2 inh -9% and Shiga toxin inh 14.
For Cc1ccc(NC(=O)C2(c3ccc([N+](=O)[O-])cc3)CCCC2)cc1 the results were Cycloheximide cs 0, HCV inh inconclusive, Pf growth 48h 2.6µM*, Pf growth 96h -3%, AMA1-RON2 inh -13% and Shiga toxin inh -21.
N=C1c2ccccc2CN1NC(=O)CC12CC3CC(CC(C3)C1)C2 was read as Cycloheximide cs -3, HCV inh -15%, Pf growth 48h inconclusive, Pf growth 96h 1.9µM*, AMA1-RON2 inh 10% and Shiga toxin inh -1.
`CCC1CSC(Nc2ccc(C(=O)/C=C/c3cccc(C)c3)cc2)=N1` (stereo not drawn) gave Cycloheximide cs 13*, HCV inh inconclusive, Pf growth 48h 25%, Pf growth 96h inconclusive, AMA1-RON2 inh -14% and Shiga toxin inh -2.
For C=CCOC(=O)c1[nH]c2c(c1C)C(=O)CC(c1ccco1)C2 (stereo not drawn) the results were Cycloheximide cs -2, HCV inh -25%, Pf growth 48h 5.2µM*, Pf growth 96h -86%, AMA1-RON2 inh -13% and Shiga toxin inh -3.
Cc1ccc(S(=O)(=O)N2CCOC2CNC(=O)C(=O)NCCN2CCOCC2)cc1 (stereo not drawn) was read as Cycloheximide cs 2, HCV inh 26%, Pf growth 48h 104%, Pf growth 96h 16%, AMA1-RON2 inh -6% and Shiga toxin inh -9.
`COc1ccc(Oc2cn[nH]c2-c2ccc(O)cc2O)cc1` gave Cycloheximide cs -4, HCV inh -28%, Pf growth 48h inconclusive, Pf growth 96h inconclusive, AMA1-RON2 inh -4% and Shiga toxin inh 32.
O=C(O)CNC(=O)/C=C/c1c(Cl)cccc1Cl was read as Cycloheximide cs 10, HCV inh -1%, Pf growth 48h inconclusive, Pf growth 96h 8%, AMA1-RON2 inh -2% and Shiga toxin inh 22.
For COCCN(Cc1nnc(-c2cccs2)o1)C(=O)CN1C(=O)NC2(CCCCC2)C1=O the results were HCV inh 13% and AMA1-RON2 inh 39%.
Screening COc1cc(C(=O)N=c2sc3c(C)ccc(OC)c3n2C)cc(OC)c1OC returned Cycloheximide cs 13, HCV inh inconclusive, Pf growth 48h -14%, Pf growth 96h inconclusive, AMA1-RON2 inh -9% and Shiga toxin inh 39.
COc1ccc(N(CC(=O)N2CCN(C)CC2)S(=O)(=O)c2cc(C)ccc2OC)cc1Cl was read as Cycloheximide cs -2, HCV inh -10%, Pf growth 48h -10%, Pf growth 96h 8.3µM*, AMA1-RON2 inh 4% and Shiga toxin inh -15.
For O=C(Nc1ccc2c(c1)OCO2)c1c(F)cccc1F the results were Cycloheximide cs 33*, HCV inh -11%, Pf growth 48h 169%, AMA1-RON2 inh 6% and Shiga toxin inh 75*.
`O=C(Nc1ccccc1)Nc1cccc2cccnc12` gave Cycloheximide cs 36*, HCV inh inconclusive, Pf growth 48h 100%, AMA1-RON2 inh 0% and Shiga toxin inh 122*.
